Compounds with a hit are over-represented: about 7.9% of the library has one in this group of screens.
MCF10A rereplic – DNA re-replication induction in MCF 10a cells | AID 624296 | MCF 10A DNA re-replication, Hoechst nuclear intensity, 48 h | Potency, µM (highest dose often 46.1 µM), for inactives: at the top dose activity, positive = re-replication, most hits filed as activators | 350,000 tested, 2.9% active; also: % of control where 0% means no effect; nearly all actives have a fitted effect of over 50% in size
SW480 rerep – inducers of DNA re-replication in SW480 colon cancer cells. SW480 DNA re-replication, Hoechst DNA content imaging, 48 h. 340,000 tested, 1.8% active. Potency, µM (highest dose often 46.1 µM), without a hit: at the highest dose re-replication activation, hits mostly activators; also: % of control where 0% means no effect; nearly all actives have a fitted effect of over 55% in size
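Hoechst fluorescence of nuclei (405 nm excitation, 500-530 nm emission) measured by plate-scanning imager after 48 hr compound exposure at 37 C; re-replication scored as increased number of nuclei with elevated intensity.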
KB-3-1 cytotox – kills parental KB-3-1 adenocarcinoma cells | KB-3-1 viability, CellTiter-Glo ATP luminescence, 72 h | Potency, µM (doses to about 46.1 µM), usual class: cytotoxic | 400,000 tested, 1.4% active | AID 1347075; also: % is scaled to controls: 0 for no effect and ±100 for the full control effect; nearly all actives have a fitted effect of over 60% in size
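KB-3-1 cells, DMEM (no phenol red) + 10% FBS; compound by pin transfer, 72 h, 37 °C. Readout: CellTiter-Glo luminescence after 10 min. Data normalized, curve-fitted.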
HT1080 IDH1KD tx – kills HT-1080 cells with IDH1 knockdown. Potency, µM (highest dose often 46.1 µM), for the others: top-dose activity, negative = toxicity, hits mostly cytotoxic. HT-1080 IDH1 knockdown viability, ATP luminescence, 48 h. 360,000 tested, 2% active. AID 686971;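 also: 0% = DMSO wells and -100% = cell-free medium wells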
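Cytotoxicity counter-line: IDH1KD HT-1080, 48 h, CellTiter-Glo. Curves classed by r2, magnitude and activity.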
HT1080-NT tox – kills 2HG-producing HT-1080-NT fibrosarcoma cells; HT-1080-NT fibrosarcoma viability, CellTiter-Glo ATP luminescence, 48 h; 360,000 tested, 1.6% active; Potency, µM (doses to about 46.1 µM), inactives show at the top dose activity, negative = less viability, actives largely listed as cytotoxic;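 also: NT is the 2HG producing partner of a matched IDH1 knockdown line; 0% = DMSO-treated cells and -100% = media-only wells without cells; nearly all actives have a fitted effect of over 55% in size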
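Toxicity toward the 2HG-producing NT line was scored as %Activity, normalised to DMSO and no-cell wells, from CellTiter-Glo luminescence after 48 hours' treatment.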
KB-V1 MDR tox – KB-V1 MDR subline cytotoxicity; KB-V1 MDR cells viability, CellTiter-Glo, 72 h; Potency, µM (highest dose often 46.1 µM), hits mostly cytotoxic; 400,000 tested, 3.4% active; also: % is scaled to controls: 0 for no effect and ±100 for the full control effect; nearly all actives have a fitted effect of over 60% in size
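Following 72 h at 37 degrees C with compound, KB-V1 cell viability was read by CellTiter-Glo luminescence, medium being phenol-red-free DMEM plus 10% FBS; concentration-response parameters came from normalized, curve-fitted qHTS data.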
Active calls of the source: *; i = inactive; ? = inconclusive; · = no result shown; ! = not confirmed by another sample; [ ] = remark or other dose. Calls follow the shape of the dose curve; as a rule, active = well fitted curve in the direction sought with a large enough effect; inconclusive = small, poorly fitted or top-dose-only effect, or another doubt; inactive = no such curve, though single readings can be large; an effect the other way counts as inactive or inconclusive. Potency is read from the fitted curve at half-maximal effect.

SMILES | MCF10A rereplic | SW480 rerep | KB-3-1 cytotox | HT1080 IDH1KD tx | HT1080-NT tox | KB-V1 MDR tox
Cc1nc2cc(NCc3nc4ccccc4n3Cc3ccccc3)ccc2n1C | ? | -4% | i | ? | ? | 10µM*
COc1ccc(CC(=O)NNC2=Nc3cccc4cccc2c34)cc1OC | 4% | ? | i | 5% | 9% | i
CCC1=C(OC(=O)N(CC)CC)N2C(=O)OC(=NCC(=O)OC)[C@]2(Cc2ccccc2)[C@H]2C1=CC[C@H]1C(=O)N(CC(=O)OC)C(=O)[C@H]12 | -5% | 3%[9.22 µM] | i | 9% | 4% | i
CC(C)CCN(C(=S)Nc1cccc(F)c1)C(C)c1cccs1 (stereo not given) | 16µM* | -4% | i | 3% | 16% | i
O=C(Cc1ccccc1)NC(Nc1cccc2ccccc12)C(Cl)(Cl)Cl (stereo not given) | 6% | 4% | i | -3% | 0% | i
C(=C\c1ccc2ccccc2n1)/c1ccccc1 | 12% | ? | ? | ? | ? | i
COc1cccc(/C=C/c2ccc3cccc(O)c3n2)c1OC | -14% | ? | i | ? | -20% | i
Cc1nc(SCC(=O)N2CCN(c3ccccn3)CC2)c(C#N)c(C)c1C | 1% | -8% | i | 7% | 8% | 7.3µM*
CCOC(=O)c1c(C)nn(-c2ccc(NC(=O)/C=C/C(=O)O)cc2)c1C | -2% | -6% | i | 21% | 5% | i
O=S(=O)(c1ccc(-c2cnc(C3CC3)o2)cc1)N1CCN(c2cccc(Cl)c2)CC1 | · | · | i | · | · | ?
Cc1nn(-c2ccccc2)c(NC(=O)c2cccs2)c(-c2ccccc2)c1=O | 2% | -3% | i | 16% | 2% | i
Cc1cc(C(F)(F)F)n2ncc(C(=O)O)c2n1 | -2% | -13% | i | 10% | -8% | i
COc1cc(NC(=O)CN(C)C2CCCCC2)c(C)cc1[N+](=O)[O-] | 67% | -18% | i | 22% | 3% | 4.1µM*
O=C(/C=C/c1ccc(Cl)cc1Cl)c1ccc[nH]1 | 117% | ? | i | -15% | ? | i
Cc1nn(-c2ccc(Cl)cc2)c(=O)c2ccccc12 | -5% | -12% | i | -7% | 3% | i
Cc1ccc(S(=O)(=O)Nc2cccc(-c3cn4ccsc4n3)c2)cc1 | 13µM* | ? | ? | ? | ? | 23µM*
COc1ccccc1N(CC(=O)Nc1ccc(F)c(F)c1)S(C)(=O)=O | 1% | -4% | i | -6% | -1% | i
CCCCn1c(=NC(=O)c2ccc3c(c2)OCO3)c(C#N)cc2c(=O)n3cccc(C)c3nc21 | ? | ? | ? | 4%[9.24 µM] | 4% | ?
Cc1ccc(S(=O)(=O)Nc2ccccc2CNc2ccc(Br)cn2)cc1 | ? | ? | 23µM* | -24% | -16% | 5.8µM*
COc1ccc2nc(C)cc(N/N=C/c3ccccc3)c2c1 | 23µM* | 16µM* | i | 0% | -3% | 21µM*
Nc1cc(Cl)ccc1N1CCCCC1 | -1% | -1% | i | 5% | -1% | i
Cc1ccc(Sc2ncccc2COC(=O)Nc2ccccc2)cc1 | 18µM* | 5% | ? | -29% | ? | i
O=C(CCn1nc(-c2ccccc2)c2ccccc2c1=O)Nc1ccccc1 | · | · | i | · | · | i
COc1ccc2[nH]c(=O)c(C(c3nnnn3C3CCCC3)N(C)C3CCCCC3)cc2c1 (stereo not given) | 14% | 16% | i | -1% | -1% | 5.2µM*
Cc1ccccc1Nc1scc(-c2ccc(Cl)cc2)[n+]1-c1ccccc1C | ? | -8% | 9.2µM* | -4% | -4% | i
SMILES | MCF10A rereplic | SW480 rerep | KB-3-1 cytotox | HT1080 IDH1KD tx | HT1080-NT tox | KB-V1 MDR tox
Cc1ccccc1CNc1ncnc2cc(Cl)ccc12 | -16% | -2% | i | ? | ? | i
O=C1Nc2ccc(Br)cc2/C1=C/C1CC=CCC1 (stereo not given) | ? | ? | ? | 21µM* | ? | i
Cc1ccc(C)c(N(C(=O)Cn2nnc(-c3cccs3)n2)C(C(=O)NC2CCCC2)c2ccncc2)c1 (stereo not given) | -180%[0.0737 µM] | -28% | i | 18% | 4% | i
CC(C)(C)Cc1nnc(NC(=O)Cc2ccc([N+](=O)[O-])cc2)s1 | 2% | · | i | 14% | 11% | i
CCOC(=O)C(=CNc1cc(Cl)c(-c2ccco2)c(Cl)c1)C(=O)OCC | 16µM* | 22% | i | -9% | ? | i
CCOc1ccc(C(=O)Nc2ccccc2N2CCCC2)cc1 | ? | ? | 23µM* | -12% | -3% | ?
Cc1ccc(SCCNC(=O)c2ccc(C)c([N+](=O)[O-])c2)cc1 | 18% | -45% | i | -4% | 8% | 23µM*
CC1(C)Cc2c(c(N3CCOCC3)nc3sc(C(=O)Nc4ccc(Cl)cc4)c(N)c23)CO1 | ? | 20% | 16µM*! | 15% | 14% | ?
Cc1cc2c(cc1C)-n1nnnc1C(N1CCN(C(=O)OCc3ccccc3)CC1)C(=O)N2 (stereo not given) | · | · | ? | ? | ? | 18µM*
O=c1c2ccccc2oc2ccc(NCCCN3CCOCC3)cc12 | -14% | 2% | i | -12% | -2% | ?
COc1cc(-c2nnc(COc3ccc4cc(Br)ccc4c3)o2)cc(OC)c1OC | 4% | -9% | i | 0% | 2% | i
COc1cc2c3nnc(-c4ccc(F)cc4)c-3cn(Cc3cccc(F)c3)c2cc1OC | ? | 6.5µM* | ? | -28% | ? | i
Cc1ccc(S(=O)(=O)NC(Cc2ccc(Cl)cc2)C(=O)O)cc1 (stereo not given) | -21% | -9% | i | 0% | 9% | i
Clc1cccc(Nc2nc(-c3ccncc3)cs2)c1 | ? | 15µM* | ? | ? | -5% | ?
CCNC(=O)CN(CCc1ccccc1)S(=O)(=O)c1ccc(OC)cc1 | -3% | -6% | i | 10% | -6% | 21µM*
Cc1ccc(OCc2cc(C(=O)NCc3cn4ccccc4n3)no2)cc1C | ? | 6% | i | -1% | 12% | i

Screens deposited in PubChem BioAssay by National Center for Advancing Translational Sciences (NCATS).
